About 3,200 (25%) of roughly 13,000 compounds showed an effect of 50% or more. Some of the results follow.
These molecules were tested on P. falciparum stage V gametocytes. Conditions: 48 h, 5 µM; inhibitor.
Parameters: BacTiter-Glo ATP luminescence viability of purified stage V gametocytes in 384-well plates, per cent inhibition versus DMSO

Compound	% Inhibition [%]
OCCN1CCN(Cc2cccc(-c3ccc(-c4nc5ccc(C(F)(F)F)cc5[nH]4)cc3)c2)CC1 [TCMDC-133031]	3.481
CC(Sc1nc(-c2ccccc2)c(-c2ccccc2)o1)C(=O)NC1CC1 (stereo not drawn) [TCMDC-125313]	34.01
O=C(Nc1cccc(-c2cccc(-c3nc4ccc(C(F)(F)F)cc4[nH]3)c2)c1)c1ccncc1 [TCMDC-136963]	-4.28
COc1ccc2cc(-c3nc(-c4c(Cl)cccc4Cl)[nH]c3-c3ccnc(NCCCN4CCCCC4C)c3)ccc2c1 (stereo not drawn) [TCMDC-141247]	95.77
COc1cc(Cc2cnc(N)nc2N)cc(OCCCN2C(=O)c3ccccc3C2=O)c1OC [TCMDC-137365]	18.85
O=C(/C=C/c1ccc(Cl)c(Cl)c1)NCC1CCN(Cc2ccc(O)cc2)CC1 [TCMDC-141740]	34.51
COc1cc(NCCCNC(=O)c2cc3c(Cl)cc(Cl)cc3[nH]2)nc2ccccc12 [TCMDC-140360]	30.45
Cc1ccc(OCC2CCN(c3ncc(C(=O)NCCCN4CCCC4=O)cc3Cl)CC2)cc1 [TCMDC-134056]	53.1
O=C(c1cc(C(F)(F)F)cc(C(F)(F)F)c1)N1CCC(CCN2CCC3(CC2)C(=O)NCN3c2ccccc2)CC1Cc1ccc(Cl)c(Cl)c1 (stereo not drawn) [TCMDC-141945]	-34.22
Cc1cccc2nc(-c3ccc(-c4ccc(CNCc5cnn(-c6ccccc6)n5)cc4)s3)[nH]c12.O=C(O)C(F)(F)F [TCMDC-132967]	11.48
CC1CN(c2ccc3[nH]cc(Sc4ccc(-c5cccs5)cc4)c3c2)CC(C)N1 (stereo not drawn) [TCMDC-136644]	-55.49
CCNc1cc(C(=O)N[C@@H](Cc2ccccc2)[C@H](O)CN[C@@H](C)c2ccccc2)cc(N2CCCC2=O)c1 [TCMDC-138823]	8.317
OC(CNCc1ccccc1OCc1ccccc1)c1cccc(C(F)(F)F)c1 (stereo not drawn) [TCMDC-140299]	10.62
Nc1nccc2ccc(-c3ccncc3)cc12 [TCMDC-138929]	32.25
CCC(C)c1ccc(Nc2nc(C)cc(N(CC)CCCN3CCCCC3)n2)cc1 (stereo not drawn) [TCMDC-132456]	-18.05
O=C(Cc1ccc[n+]([O-])c1)Nc1cccc(-c2cccc(-c3nc4cc(F)ccc4[nH]3)c2)c1 [TCMDC-136989]	-50
NC(=NCCCCCCCCN=C(N)Nc1ccc(Cl)cc1)Nc1ccc(Cl)cc1 [TCMDC-131828]	83.63
COc1ccc(Nc2nccc(N3CCC(NC(=O)Nc4ccc5c(c4)OCO5)C3)n2)cc1 (centres unmarked) [TCMDC-133617]	-60.34
COc1cc2ncnc(NCCc3ccccc3Cl)c2cc1OC [TCMDC-139495]	5.438
Cc1cc(N[C@@H](Cc2ccccc2)C(=O)NC2CCCC2)nc(NCCc2ccc(F)cc2)n1 [TCMDC-134784]	110
CN1CCN(CC(=O)Nc2cccc(-c3cccc(-c4nc5ccc(C(F)(F)F)cc5[nH]4)c3)c2)CC1 [TCMDC-136980]	78.77
CC(C)COc1ccc(Cl)cc1Cc1nc(-c2nc3nc(N4CCN(C)CC4)ccc3[nH]2)cs1 [TCMDC-136876]	6.698
Cc1cc(N[C@@H](CC(C)C)C(=O)NCCOc2ccccc2)nc(NCC2CCCCC2)n1 [TCMDC-134919]	-82.39
Ic1cc(Nc2ncnc3ccsc23)ccc1OCc1ccccc1 [TCMDC-131945]	7.84

Compound	% Inhibition [%]
COc1cc(C(=O)N2CCN(C(C)C)CC2)ccc1CN(C)CCCN1CCN(c2cccc(Cl)c2Cl)CC1 [TCMDC-136519]	106.1
O=C(NC1CCC(CN2CCC(c3c[nH]c4ccccc34)CC2)CC1)c1cc(-c2ccccc2)c(C(F)(F)F)s1 (centres unmarked) [TCMDC-140356]	23.32
O=C(c1cc(C(=O)Nc2ccc(F)cc2)c(=O)n(-c2ccc(F)cc2)c1)c1cc(Cl)ccc1O [TCMDC-123626]	8.881
Cc1cc(N/N=C/c2ccccc2[N+](=O)[O-])c2cccc(C)c2n1 [TCMDC-142073]	-15.7
CCOC(=O)c1cc(=O)c2ccc(OCC#N)cc2o1 [TCMDC-131302]	40.87
Cc1cc(NC(=O)Nc2ccc3ncccc3c2)c2ccccc2n1 [TCMDC-139829]	-30.57
CCOC(=O)c1c[nH]c2c(sc3cc(OC)ccc32)c1=O [TCMDC-137190]	2.888
CCNc1cc(C(=O)N[C@@H](Cc2ccccc2)[C@H](O)CN[C@@H]2CCc3ccccc32)cc(N2CCCC2=O)c1 [TCMDC-132414]	21.82
CC(C)(CNC(=O)C1CCN(Cc2ccc(Cl)cc2)CC1)c1nc(-c2ccc(Cl)c(O)c2)c(-c2ccncc2)[nH]1 [TCMDC-141138]	-35.73
COc1ccc2nccc([C@@H](O)CN3CCC(NCCOc4cccc(F)c4F)CC3)c2c1 [TCMDC-140644]	24.45
CC(C)N1CCC(N(Cc2ccc(-c3ccc(C(F)(F)F)cc3)cc2)C(=O)CCCn2c(CCc3cccc(F)c3F)nc(=O)c3ccccc32)CC1 [TCMDC-141316]	88.07
Cc1nc2ccc3ccc(CNc4ccc5c(c4)CN([C@@H](CCC(=O)O)C(=O)O)C5=O)cc3c2c(=O)[nH]1 [TCMDC-131928]	20.65
COc1ccc(CNC2Cc3ccccc3C2)cc1-c1ccc(S(=O)(=O)NCCc2ccccn2)s1 [TCMDC-132255]	98.81
O=C1Nc2cccc3c2C1(CCCCN1CCC(c2c(-c4ccccc4)[nH]c4ccccc24)CC1)CCC3 (centres unmarked) [TCMDC-140655]	54.78
O=C(Nc1ccccc1N1CCOCC1)c1ncoc1-c1ccccc1C(F)(F)F [TCMDC-123538]	-21.73
COc1cccc(NC(=O)[C@H](C)n2c(=O)[nH]c3ccccc3c2=O)c1 [TCMDC-124998]	68.49
COc1ccc(OC)c(NC(=O)CSc2nc(-c3ccccc3Cl)ns2)c1 [TCMDC-124547]	60.03
COc1cc(-c2nc(-c3ccc4c(c3)CCC4=NO)c(-c3ccncc3)[nH]2)ccc1OCCN1CCN(C)CC1 [TCMDC-141256]	-11.77
O=C(Nc1cc(Cl)ccc1O)c1cc(-c2ccccc2O)no1 [TCMDC-125274]	-14.42
CCCC(C(CC1CCC(C)CC1)C(=O)NC(CCCNc1ncccn1)C(=O)Nc1nccs1)N(O)C=O (centres unmarked) [TCMDC-138160]	11.06
CC(C)Sc1nc2c(c(=O)n1CCc1ccccc1)C1(CCCC1)Cc1ccccc1-2 [TCMDC-123891]	-12.92
Fc1ccc(-c2cncc(-c3ccc(F)cc3)n2)cc1 [TCMDC-137988]	-9.929
O=C(C=Cc1ccc(Cl)c(Cl)c1)NCCCCCN1CCC(CCNC(=O)C(c2ccccc2)c2ccccc2)CC1 [TCMDC-139570]	77.62
c1ccc(CCNc2nc(NCC(c3ccccc3)c3ccccc3)c3[nH]cnc3n2)cc1 [TCMDC-131858]	-2.796

Compound	% Inhibition [%]
COc1cc2c(cc1S(=O)(=O)c1ccc(NC(=O)Nc3ccc(F)cc3)cc1)CCN(C)CC2 [TCMDC-141793]	32.2
Cc1cccc2[nH]c(-c3cccc(-c4cccc(NC(=O)CCc5cnc[nH]5)c4)c3)nc12 [TCMDC-132158]	-23.69
O=C(/C=C/c1ccc(Cl)c(Cl)c1)NCCCCCN1CCC(NC(=O)Nc2ccc(Oc3ccccc3)cc2)C1 (centres unmarked) [TCMDC-139528]	-43.31
CN(C)CCNc1cc(-c2ccc3ccccc3c2)nc2ccccc12 [TCMDC-124260]	3.28
CC(C)C(=O)NC(c1ccc(N(C)C)cc1)c1cc(Cl)c2cccnc2c1O (centres unmarked) [TCMDC-123643]	90.13
CC(C)(CNCc1cc(Cl)cc(Cl)c1)c1nc(-c2ccc(Cl)c(O)c2)c(-c2ccnc(N)n2)[nH]1 [TCMDC-141164]	-8.339
CCCCCCCN1CC[C@@H](CCCc2ccnc3ccc(OCCC4CCNCC4)cc23)[C@@H](CC)C1 [TCMDC-139819]	116.4
COc1ccc2nccc([C@@H](O)CN3CCC(NCc4cc5c(F)ccc(F)c5[nH]4)CC3)c2c1 [TCMDC-140739]	-16.25
O=S(=O)(NCCN1CCCC1)c1ccc(-c2ccccc2CNC2Cc3ccccc3C2)cc1 [TCMDC-132210]	61.07
N#Cc1ccccc1S(=O)(=O)N1CCCC(CNC(=O)[C@H](CC2CCCCC2)NC(=O)c2cc3ccccc3s2)C1 (some centres unmarked) [TCMDC-136558]	-3.694
O=c1cc(NCCCNCc2cccc3c2OC(F)(F)O3)[nH]c2ccccc12 [TCMDC-139425]	-37.26
CC(C)c1ccc(CN(C)CCCCNC(=O)c2ccc(NC(=O)c3ccc(Cl)cc3)cc2)cc1 [TCMDC-138505]	20.72
CC(C)=C(C(=O)OCc1ccccc1)N1C(=O)[C@@H](NC(c2ccccc2)(c2ccccc2)c2ccccc2)[C@H]1[S+]([O-])CC(=O)OC(C)(C)C (some centres unmarked) [TCMDC-139078]	-23.33
CC(C)c1ccc(NC(=O)c2ccc(C(=O)NC3CCN(CC4CCCCC4)CC3)cc2)cc1 [TCMDC-136750]	-11.44
CC(C)OC(=O)c1ccc(NC(=O)N[C@@H](Cc2ccc(O)cc2)C(=O)NC2CC3CCC(C2)N3Cc2ccccc2)cc1 (stereo partly drawn) [TCMDC-136164]	71.31
CN(c1cc(NC(=O)c2ccc(F)cc2)ccn1)C1CCN(Cc2ccc(C#N)cc2)CC1 [TCMDC-134979]	11.6
O=S(=O)(NC1CCCCN(Cc2ccccc2O)C1)c1ccc(C(F)(F)F)cc1 (stereo not drawn) [TCMDC-141803]	-6.826
Oc1ccc(CCNCCCCCCNCCc2ccc(-c3ccccc3)cc2)cc1O [TCMDC-131268]	113.1
CC[C@H]1CN2CC[C@@H]1C[C@H]2[C@H](O)c1cc(-c2ccc(F)cc2)nc2ccc(O)cc12 [TCMDC-141378]	55.28
N=C(N)NCCN(Cc1ccccc1)c1ccccc1 [TCMDC-131837]	26.01
CC(Nc1nc(Nc2ccc(F)cc2)nc(SCC(N)=O)n1)c1ccccc1 (stereo not drawn) [TCMDC-125832]	-31.65
FC(F)(F)c1ccc2nc(-c3ccc(-c4cccc(CN5CCCCC5)c4)cc3)[nH]c2c1 [TCMDC-133886]	-44.09
O=C(C=Cc1ccc(Br)cc1)NC1CCC(CN2CCC(c3c[nH]c4ccccc34)CC2)CC1 (centres unmarked) [TCMDC-139948]	31.75

From article PMC4552634, “A New Set of Chemical Starting Points with Plasmodium falciparum Transmission-Blocking Potential for Antimalarial Drug Discovery” (PLoS ONE, 2015)
